Compounds without any hit were thinned out: in the full panel of roughly 83,000, 20% have a hit.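 Negative percent growth values reflect cell death: -40 means 40% of the cells present at the start died, and -100 means all died.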 Unmarked numbers belong to inactive results. The source made the active and inactive calls. Rule for the calls: active = growth percent below 10; inactive = the rest.
Tests used:
Assay in all cases: NCI-60 one-dose screen, 48 h (100 = growth as untreated, 0 = no growth, -100 = all killed)
Conditions in all cases: 10 µM unless noted
NCI-H23 lung = test system: NCI-H23 lung
NCI-H226 lung = test system: NCI-H226 lung
NCI-H322M lung = test system: NCI-H322M lung
HOP-62 NSCLC = test system: HOP-62 NSCLC
NCI-H460 lung = test system: NCI-H460 lung
HOP-92 NSCLC = test system: HOP-92 NSCLC
NCI-H522 lung = test system: NCI-H522 lung
A549/ATCC NSCLC = test system: A549/ATCC NSCLC
786-0 renal = test system: 786-0 renal
COLO 205 colon = test system: COLO 205 colon
DU-145 prostate = test system: DU-145 prostate
K-562 leukemia = test system: K-562 leukemia
MALME-3M melanoma = test system: MALME-3M melanoma
MDA-MB-231 breast = test system: MDA-MB-231 breast
RXF 393 renal = test system: RXF 393 renal
SF-268 CNS = test system: SF-268 CNS
SF-295 CNS = test system: SF-295 CNS
SF-539 CNS = test system: SF-539 CNS
UACC-257 melanoma = test system: UACC-257 melanoma
M14 melanoma = test system: M14 melanoma

Compound	growth (NCI-H23 lung)	growth (NCI-H226 lung)	growth (NCI-H322M lung)	growth (HOP-62 NSCLC)	growth (NCI-H460 lung)	growth (HOP-92 NSCLC)	growth (NCI-H522 lung)	growth (A549/ATCC NSCLC)	growth (786-0 renal)	growth (COLO 205 colon)	growth (DU-145 prostate)	growth (K-562 leukemia)	growth (MALME-3M melanoma)	growth (MDA-MB-231 breast)	growth (RXF 393 renal)	growth (SF-268 CNS)	growth (SF-295 CNS)	growth (SF-539 CNS)	growth (UACC-257 melanoma)	growth (M14 melanoma)
CCOc1ccc(NC(=O)Nc2ccc(OCC)cc2)cc1	106%	104%	104%	98.2%	106%	106%	103%	95.9%	108%	104%	106%	97.6%	100%	110%	114%	104%	95.7%	97.2%	113%	109%
CN(C)C1CN(C(=O)c2cc(-c3ccc4ncnc(N5CCc6cc(F)c(Cl)cc65)c4c3)cnc2N)C1	23.9%	30.7%	5.68% (active)	16.5%	12.7%	-15% (active)	16.3%	6.53% (active)	7.47% (active)	20.4%	9.86% (active)	23.8%	-21.2% (active)	27.8%	-32% (active)	18.4%	8.16% (active)	-1.35% (active)	16.4%	9.34% (active)
O=C(Nc1cc(Cl)ccc1O)c1ccccc1Nc1ccnc(C(F)(F)F)c1	-5.07% (active)	50.9%	30.9%	16.6%	2.15% (active)	49.1%	-6.22% (active)	19.7%	57.9%	79.6%	23.8%	0.85% (active)	-0.18% (active)	29.8%	25.7%	21.1%	46.3%	14.5%	26.8%	36%
Cc1cn(C)cn1	97.7%	108%	116%	111%	106%	81.8%	89.3%	94.2%	97.9%	125%	107%	106%	96.1%	112%	117%	106%	105%	110%	90.2%	103%
CS(=O)(=O)Nc1cc(-c2ccc3ncnc(Nc4ccc5c(cnn5Cc5ccncc5)c4)c3c2)cnc1Cl	62.2%	92%	76%	43.9%	97.2%	-7.79% (active)	46.4%	86%	66.3%	89.2%	78.9%	53.5%	20.8%	43.4%	21.1%	45%	84.5%	50.3%	59.4%	56.2%
COC(=O)[C@@]1(C)CC[C@]2(C)CC[C@]3(C)C4=CC=C5C(=CC(=O)C(O)=C5C)[C@]4(C)[C@@H](O)C[C@@]3(C)[C@@H]2C1	49.2%	98.7%	96.8%	89.7%	63.6%	-3.8% (active)	-24.2% (active)	88.3%	-30.3% (active)	12.8%	21.3%	8.3% (active)	7.58% (active)	-0.344% (active)	-35.1% (active)	62.5%	74.8%	-8.84% (active)	32%	7.16% (active)
CN(C)Cc1cc(C(C)(C)C)cc(Br)c1O	107%	101%	118%	110%	86.5%	87.5%	103%	109%	101%	102%	109%	106%	122%	113%	93.9%	104%	97.3%	88.6%	119%	101%
CC(=O)N1N=C(c2ccc(Nc3nc(Nc4ccc(F)cc4)nc(Nc4ccc(F)cc4)n3)cc2)CC1c1ccc(N(C)C)cc1 (stereo not given)	52.2%	74.6%	84%	54.5%	54.3%	35.3%	46%	39.3%	58.5%	46.6%	78.2%	16.8%	42.1%	70%	9.66% (active)	74.4%	18.2%	65.5%	74.2%	40.2%
S=c1ccnc[nH]1	103%	107%	114%	109%	105%	76.2%	65.8%	98.2%	89.7%	102%	116%	113%	123%	115%	128%	113%	115%	100%	105%	96.6%
Cc1cccc(N2C(=O)/C(=C/C(Cl)=C/c3ccc([N+](=O)[O-])cc3)SC2=S)c1C	10.4%	-38.1% (active)	82.2%	17.2%	21%	-28.1% (active)	-29.3% (active)	22.6%	1.63% (active)	-31.9% (active)	27.3%	3.9% (active)	-8.54% (active)	-6.22% (active)	-33.6% (active)	40.5%	22.3%	-3.16% (active)	14.3%	22.5%
C[C@H]1[C@H](C)CC[C@]2(C(=O)NCCNCCN)CC[C@]3(C)C(=CC[C@@H]4[C@@]5(C)CCC(=O)C(C)(C)[C@@H]5CC[C@]43C)[C@H]12	94.2%	99.3%	85%	81.1%	-80% (active)	52.9%	54.3%	42.4%	80.7%	-49.9% (active)	51.6%	-9.33% (active)	71.3%	52.9%	85%	72.6%	102%	-28.3% (active)	88.7%	40.9%
CCn1cc(C(=O)N/N=C/c2ccccc2)c(=O)c2cc(F)c(N3CCNC(C)C3)c(F)c21 (stereo not given)	68.5%	87.4%	52.4%	68.6%	-73% (active)	55.8%	-75.3% (active)	-83.9% (active)	-67.4% (active)	-74.4% (active)	-87.9% (active)	-39.4% (active)	-78% (active)	-70.4% (active)	-61.3% (active)	38.9%	8.87% (active)	-86.9% (active)	39.6%	-49.7% (active)
N[C@@H]1CCC[C@H]1NCCCCN1C(=O)c2cccc3cc([N+](=O)[O-])cc(c23)C1=O	39.3%	11%	41.2%	31.7%	6.71% (active)	34.5%	40.6%	22.4%	25%	22.8%	22.2%	18.6%	57.5%	45.1%	32.3%	34.3%	55.5%	32.7%	61.2%	63.7%
CN1c2ccccc2S(=O)(=O)n2c(SCC(=O)Nc3nc4ccc(F)cc4s3)nnc21	97.4%	113%	93.1%	103%	103%	84.7%	72.2%	82.8%	112%	114%	125%	116%	98.8%	103%	-23.2% (active)	105%	124%	108%	86.2%	100%
COc1ccc(/C=C2\CN(C(=O)C(Cl)Cl)C/C(=C\c3ccc(OC)c(OC)c3)C2=O)cc1OC	-51.8% (active)	42.8%	30%	34.3%	-51.9% (active)	-7.03% (active)	-14.1% (active)	4.8% (active)	-94.9% (active)	-2.98% (active)	-16% (active)	4.57% (active)	-70.9% (active)	7.12% (active)	-67.1% (active)	17.8%	-39.6% (active)	-23.8% (active)	18.4%	-72.6% (active)

— PubChem BioAssay (NCI)
